The source of these data is PubChem BioAssay AID1347383 (Zoeller Lab, School of Medicine, Boston University, 2020).

Molecules are shown by their SMILES. Active and inactive are the calls of the source.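 The calls were made as follows: active = cell survival after UV exposure 2 SD above solvent-only control wells at 10 µM, confirmed on one or two repeats; inactive = the rest.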

This assay is described as follows: cell survival after pyrene fatty acid photosensitization – ZR-82 cells, Analyticon library, screen 2, phospholipid biosynthesis inhibitor project, primary screen (AID 1347383).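 Also: survival reflects blocked phospholipid synthesis cutting uptake of the phototoxic fatty acid; compound and fatty acid exposure 3 h then viability read next day.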 As to conditions: ZR-82 CHO cells, pyrene-fatty acid UV killing, CellTiter Blue, at 10 µM; peroxisome-deficient CHO-K1 variant, with DGAT-1, DGAT-2 and ACAT inhibitors unless noted. (In general: Alamar Blue is a resazurin reagent that responds to reducing activity.)
Take `CC1(C)C=C2C(=O)C(C)(C)C(=O)C(C)(C)C2(O)OO1` (centres undefined): the result was inactive. `CC1(C)C=Cc2c(ccc3c4c([nH]c23)C(C)(C)C2CC35CCCN3C(=O)C2(C4)NC5=O)O1` (centres undefined): the outcome was inactive.

As for `C[C@]12CC[C@@H](O[C@@H]3O[C@H](CO)[C@@H](O)[C@H](O)[C@H]3O)C[C@@]1(O)CCC1C2CC[C@]2(C)[C@@H](C3=CC(=O)OC3)CC[C@]12O` (some centres undefined), the outcome was inactive. On to `CN1C(=O)c2ccccc2NC(=O)[C@]12O[C@@H]2c1ccccc1`, for which the outcome was inactive. Turning to `O=C1N[C@@H](Cc2ccccc2)CN2CCCC[C@@H]12`, the outcome was inactive. On to `COc1cc(C2c3cc4c(cc3C(O)C3COC(=O)C23)OCO4)cc(OC)c1O` (centres undefined), for which the outcome was inactive. Take `C/C=C1/CN2C3CC1C(CO)C2Cc1c3[nH]c2ccccc12` (centres undefined): the outcome was inactive.

As to `COc1ccc(C23C=C4C5CC6(O)CC7N(CCC57c5ccc(OC)c(OC)c5)C4(CC2NCC3)O6)cc1OC` (centres undefined), the outcome was inactive. For `C[C@@H]1CCC2[C@@H](C)C(=O)OC3O[C@]4(C)CCC1[C@]32OO4` (some centres undefined), the result was inactive. Turning to `CC(C)(C)C1(O)C[C@@H]2OC(=O)C[C@@]23C(=O)O[C@@H]2OC(=O)[C@@H](O)[C@]213` (some centres undefined), the outcome was inactive. On to `C[C@@]1(CO)[C@H](O)CC[C@@]2(C)[C@H]1CC[C@H]1C[C@@H]3C[C@@]12CC[C@]3(O)CO`, for which the outcome is “inactive [setting not given]”.

For `C=CC1C[N+]2([O-])CCC1CC2C(O)c1ccnc2ccc(OC)cc12` (centres undefined), the outcome was inactive. Next, `C[C@]12CC[C@H](O)CC1=CC[C@@H]1C2CC[C@]2(C)[C@@H](C3=CC(=O)OC3)CC[C@]12O` (some centres undefined): “inactive”; `CC[C@H]1CN2CC[C@H]1C[C@H]2[C@H](O)c1ccnc2ccc(OC)cc12`: “inactive”.
